Test results as given in PubChem BioAssay.
Unmarked numbers belong to inactive results. For part of these data: Measured potencies and affinities stand elsewhere. Active and inactive are the calls of the source. Unless noted, how the calls were made is not given here.

What was measured:
[1] = antimalarial activity against Dd2 strain (AID 2302;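 active means growth inhibition above 50% at the single 2 µM test dose, taken to imply half-maximal potency below 2 µM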;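 further: 0% = DMSO untreated growth and 100% = chloroquine plus artemisinin killed control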); conditions: P. falciparum Dd2 in RBCs, LDH growth readout, 72 h; at 2 µM; stronger effect = higher value
[2] = human hepatoma cell viability loss – ATP luminescence, cytotoxicity control for P. falciparum antimalarial project, primary screen (AID 2303;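 active means inhibition above 50%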;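 further: 0% = DMSO wells and 100% = digitonin-killed cells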); conditions: HepG2 viability, 24-48 h, at 10 µM, stronger effect = higher value
[3] = target: L-lactate dehydrogenase (Plasmodium falciparum (isolate CDC / Honduras)) (UniProt Q27743); test: PfLDH activity inhibition – cell lysate, 3D7 strain, counter-screen for P. falciparum growth inhibition project (AID 2304);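 further: 0% = vehicle and 100% = reference inhibitor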; conditions: P. falciparum 3D7 crude extract, LDH APAD/NBT absorbance; at 2 µM; stronger effect = higher value
L-lactate dehydrogenase (Plasmodium falciparum (isolate CDC / Honduras)), sequence (Q27743 whole entry, looked up): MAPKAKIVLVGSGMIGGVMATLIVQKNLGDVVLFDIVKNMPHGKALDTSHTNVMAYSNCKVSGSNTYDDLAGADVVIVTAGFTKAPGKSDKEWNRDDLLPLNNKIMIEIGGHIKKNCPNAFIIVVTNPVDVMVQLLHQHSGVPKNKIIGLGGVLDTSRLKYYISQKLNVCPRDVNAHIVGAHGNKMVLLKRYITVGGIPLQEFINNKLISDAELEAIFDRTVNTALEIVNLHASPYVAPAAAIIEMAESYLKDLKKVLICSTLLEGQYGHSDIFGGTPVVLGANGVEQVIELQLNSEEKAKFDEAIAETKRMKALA

[4] = inhibition of 3D7 malaria parasite growth – strain 3D7 (AID 2306);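 further: 0% = DMSO wells and 100% = chloroquine plus artemisinin control wells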; conditions: P. falciparum 3D7 erythrocytic growth, LDH absorbance, 72 h; at 2 µM; stronger effect = higher value
[5] = target: Calcium-dependent protein kinase 1 (Plasmodium falciparum (isolate 3D7)) (UniProt P62344); test: PfCDPK1 kinase inhibitors, biochemical, TCAMS library (AID 1159585; cut-off not given, nearly all actives have IC50 up to about 0.98 µM;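 further: inhibitors leave more ATP so luminescence rises with inhibition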); conditions: recombinant PfCDPK1, Kinase-Glo ATP depletion luminescence
Calcium-dependent protein kinase 1 (Plasmodium falciparum (isolate 3D7)), sequence (P62344 whole entry, looked up): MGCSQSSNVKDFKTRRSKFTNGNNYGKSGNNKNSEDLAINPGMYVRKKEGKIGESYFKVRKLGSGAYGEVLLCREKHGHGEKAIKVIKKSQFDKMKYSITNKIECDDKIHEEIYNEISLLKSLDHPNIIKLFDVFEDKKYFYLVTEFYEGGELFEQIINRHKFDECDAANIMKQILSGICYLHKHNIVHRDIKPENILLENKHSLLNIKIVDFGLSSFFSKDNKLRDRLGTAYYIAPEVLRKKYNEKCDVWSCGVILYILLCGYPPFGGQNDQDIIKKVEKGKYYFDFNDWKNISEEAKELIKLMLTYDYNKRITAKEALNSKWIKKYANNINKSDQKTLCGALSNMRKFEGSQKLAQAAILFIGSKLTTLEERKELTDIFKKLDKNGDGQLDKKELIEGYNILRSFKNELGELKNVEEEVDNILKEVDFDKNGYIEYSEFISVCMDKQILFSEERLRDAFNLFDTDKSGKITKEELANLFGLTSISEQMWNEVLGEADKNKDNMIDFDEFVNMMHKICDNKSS

[6] = target: Plasmodium falciparum protein kinase 6 (PK6, PF3D7_1337100) (UniProt Q8IDW1); test: PfPK6 kinase inhibitors, biochemical, TCAMS library (AID 1159586); conditions: recombinant PfPK6, Kinase-Glo ATP depletion luminescence
Plasmodium falciparum protein kinase 6 (PK6, PF3D7_1337100), sequence (Q8IDW1 1-305): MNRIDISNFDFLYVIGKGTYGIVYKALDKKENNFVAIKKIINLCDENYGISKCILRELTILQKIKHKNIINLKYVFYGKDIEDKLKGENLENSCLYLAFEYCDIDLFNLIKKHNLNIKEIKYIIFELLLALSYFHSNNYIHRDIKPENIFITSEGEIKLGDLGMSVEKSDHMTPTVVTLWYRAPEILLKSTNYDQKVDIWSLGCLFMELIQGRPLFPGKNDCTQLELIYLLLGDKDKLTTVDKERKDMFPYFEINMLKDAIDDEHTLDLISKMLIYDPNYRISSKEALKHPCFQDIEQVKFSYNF

[7] = target: Protein kinase 7 (PK7), Plasmodium falciparum 3D7 (PF3D7_0213400) (UniProt Q7YTF7); test: inhibition of Plasmodium PK7 catalytic activity – biochemical, TCAMS antimalarial set, Kinase-Glo luminescence (AID 1159587); conditions: recombinant PfPK7, Kinase-Glo ATP depletion luminescence
Protein kinase 7 (PK7), Plasmodium falciparum 3D7 (PF3D7_0213400), sequence (Q7YTF7 1-343): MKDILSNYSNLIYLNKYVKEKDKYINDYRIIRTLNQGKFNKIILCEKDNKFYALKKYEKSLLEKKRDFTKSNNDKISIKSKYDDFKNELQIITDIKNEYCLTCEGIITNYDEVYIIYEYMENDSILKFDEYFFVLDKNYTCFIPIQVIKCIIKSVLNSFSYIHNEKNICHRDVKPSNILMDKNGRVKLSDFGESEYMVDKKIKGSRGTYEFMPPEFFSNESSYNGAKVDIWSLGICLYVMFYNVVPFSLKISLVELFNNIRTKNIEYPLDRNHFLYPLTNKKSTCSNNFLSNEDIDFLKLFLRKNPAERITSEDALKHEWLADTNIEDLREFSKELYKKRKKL

[8] = target: Calcium-dependent protein kinase 4 (Plasmodium falciparum (isolate 3D7)) (UniProt Q8IBS5); test: PfCDPK4 kinase inhibitors, biochemical, TCAMS library (AID 1159588; cut-off not given, nearly all actives have IC50 up to about 0.91 µM); conditions: recombinant PfCDPK4, Kinase-Glo ATP depletion luminescence
Calcium-dependent protein kinase 4 (Plasmodium falciparum (isolate 3D7)), sequence (Q8IBS5 whole entry, looked up): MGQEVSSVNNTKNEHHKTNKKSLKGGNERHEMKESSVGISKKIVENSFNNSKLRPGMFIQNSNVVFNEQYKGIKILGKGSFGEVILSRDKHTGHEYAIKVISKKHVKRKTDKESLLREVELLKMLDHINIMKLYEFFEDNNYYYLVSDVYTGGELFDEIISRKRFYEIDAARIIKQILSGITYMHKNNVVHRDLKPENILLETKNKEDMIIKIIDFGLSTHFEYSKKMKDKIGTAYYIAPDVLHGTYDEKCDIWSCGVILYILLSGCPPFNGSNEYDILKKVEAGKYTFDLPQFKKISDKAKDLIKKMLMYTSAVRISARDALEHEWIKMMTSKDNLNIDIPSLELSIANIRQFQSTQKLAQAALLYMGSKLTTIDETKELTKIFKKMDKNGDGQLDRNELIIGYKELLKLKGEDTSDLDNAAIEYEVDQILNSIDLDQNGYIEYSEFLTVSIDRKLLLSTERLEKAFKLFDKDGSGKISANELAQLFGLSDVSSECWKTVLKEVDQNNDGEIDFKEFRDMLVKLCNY

SMILES | growth inhibition [1] | inhibition [2] | inhibition [3] [%] | growth inhibition [4] | outcome [5] | outcome [6] | outcome [7] | outcome [8]
Cc1cccc2[nH]c(-c3ccc(-c4ccc(NC(=O)Nc5ccc(Cl)c(Cl)c5)cc4)s3)nc12 | 101% (active) | 100% (active) | 0 | 101% (active) | inactive | inactive | inactive | inactive
Oc1cccc(Nc2nc(NCc3ccccc3)c3ccccc3n2)c1 | 99% (active) | 21% | -7 | 95% (active) | inactive | inactive | inactive | inactive
COc1ccccc1OCCN(CC(O)COc1cccc2[nH]c3ccccc3c12)CC(O)COc1cccc2[nH]c3ccccc3c12 (stereo not drawn) | 96% (active) | 16% | -8 | 97% (active) | inactive | inactive | inactive | inactive
COc1cc(OC)c2c(C)cc(NCCCN3CCOCC3)nc2c1 | 3% | 6% | 0 | 99% (active) | inactive | inactive | inactive | inactive
COc1cc2nc(N3CCC(CNC(=O)c4ccc(-c5ccc(C(=O)N(C)C)cc5)cc4)CC3)nc(N)c2cc1OC | 89% (active) | 20% | 0 | 101% (active) | inactive | inactive | inactive | inactive
CC(CN(C)C)C(=O)Nc1ccc(-c2ccc(-c3nc4ccccc4[nH]3)s2)cc1 (stereo not drawn) | 86% (active) | 14% | 5 | 100% (active) | inactive | inactive | inactive | inactive
COc1ccc(C=NNc2cc(C)nc3ccccc23)cc1OC | 8% | 19% | -1 | 91% (active) | inactive | inactive | inactive | inactive
COc1ccccc1CCCN1C(=O)C(c2ccccc2)(c2ccccc2)N=C1N | 99% (active) | 49% | -3 | 99% (active) | inactive | inactive | inactive | inactive
C=CCc1ccccc1OCC(O)CN(C1CCCCC1)C1CCCCC1 (stereo not drawn) | 84% (active) | 50% (active) | 1 | 93% (active) | inactive | inactive | inactive | inactive
COc1ccc(Cn2c(Nc3cccc(C(F)(F)F)c3)nc3cc(C(=O)NCCN4CCCC4)ccc32)cc1Cl | 54% (active) | 11% | 2 | 97% (active) | inactive | inactive | inactive | inactive
Cc1nc(-c2ccc(-c3ccc(C(=O)Nc4ccc(I)c(OCCN5CCCC5)c4)cc3)c(C)c2)no1 | 35% | 96% (active) | -1 | 95% (active) | inactive | inactive | inactive | inactive
CCOC(=O)C1CCN(CCCNC(=O)/C(=C/C=C/c2cc3cc(Cl)c(Cl)cc3[nH]2)OC)CC1 | 78% (active) | 23% | -6 | 87% (active) | inactive | inactive | inactive | inactive
CC(C)[C@@H](C(=O)NCc1cccc(C(F)(F)F)c1)N1C(=O)CCC1C(=O)Nc1ccc([N+](=O)[O-])cc1 (stereo partly drawn) | 2% | -5% | -2 | 94% (active) | inactive | inactive | inactive | inactive
CCCCCC(C)C(C)c1cc(O)c2c(c1)OC(C)(C)CC2(O)c1ccnn1C (stereo not drawn) | 95% (active) | 20% | 4 | 98% (active) | inactive | inactive | inactive | inactive
CC(NC(=O)c1ccc(O)c(-c2ccc(Cl)c(Cl)c2)c1)C(=O)NCCN1CCOCC1 (stereo not drawn) | 7% | 2% | -3 | 87% (active) | inactive | inactive | inactive | inactive
CCCCCCCCCN1CC[C@@H](CCCc2ccnc3ccc(O)cc23)[C@@H](CC)C1 | 59% (active) | 58% (active) | -3 | 83% (active) | inactive | inactive | inactive | inactive
CCCCCCNc1cc(C)nc(/N=C(\N)Nc2cccc(C(F)(F)F)c2)n1 | 100% (active) | 44% | -2 | 100% (active) | inactive | inactive | inactive | inactive
Cc1cc(C2CCN(CCCCNC(=O)c3ccc(-c4ccc(C(F)(F)F)cc4)cc3)CC2)c(C)cc1OCC(N)=O | 44% | 34% | -7 | 91% (active) | inactive | inactive | inactive | inactive
CN1CCCc2ccc(NC(=O)Nc3ccc(-c4ccccc4)cc3)cc2C1 | 47% | 23% | 0 | 97% (active) | inactive | inactive | inactive | inactive
CC(C)Nc1nc(NCCc2cnc[nH]2)nc(NCc2cccc3ccccc23)n1 | 0% | 4% | 2 | 90% (active) | inactive | inactive | inactive | inactive
NC(=O)c1sc(-n2cnc3ccccc32)cc1OCc1ccccc1[N+](=O)[O-] | 46% | 10% | -2 | 99% (active) | inactive | inactive | inactive | inactive
